Screening data deposited in PubChem BioAssay by National Center for Advancing Translational Sciences (NCATS).
This is a sample that favours compounds with a hit; in the whole collection about 6.3% have one here.
RORg inh: ROR gamma (mouse) transcription inhibition; P51450; Drosophila S2 Gal4-RORgamma UAS-luciferase reporter, 20 h; Potency, µM (highest dose often 53.6 µM), usual class: inhibitors; hit rate 5.4% among 310,000; further: nearly all actives have a fitted effect of over 60% in size
Target sequence (P51450 whole entry, looked up, the tested form may be a part): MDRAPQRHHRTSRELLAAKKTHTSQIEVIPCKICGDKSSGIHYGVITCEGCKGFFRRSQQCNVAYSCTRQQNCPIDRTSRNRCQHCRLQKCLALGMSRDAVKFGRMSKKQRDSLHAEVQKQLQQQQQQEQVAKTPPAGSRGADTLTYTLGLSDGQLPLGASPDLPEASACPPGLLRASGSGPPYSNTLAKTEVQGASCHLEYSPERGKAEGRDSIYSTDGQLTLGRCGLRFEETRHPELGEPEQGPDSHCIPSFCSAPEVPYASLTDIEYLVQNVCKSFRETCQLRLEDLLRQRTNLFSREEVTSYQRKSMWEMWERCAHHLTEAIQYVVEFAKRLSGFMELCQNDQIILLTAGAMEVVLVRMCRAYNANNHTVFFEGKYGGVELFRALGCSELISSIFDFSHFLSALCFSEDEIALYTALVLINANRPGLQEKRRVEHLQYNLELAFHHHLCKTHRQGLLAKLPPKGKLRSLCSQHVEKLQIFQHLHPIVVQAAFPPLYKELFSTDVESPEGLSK
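Luminescence from a UAS-regulated Photinus luciferase reporter in stably transfected Drosophila Schneider cells is measured; decreased signal marks ROR gamma inhibition. Fusion expression is induced by 700 uM copper sulfate for 20 hr.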
S2 tox: reduces viability in counter-screen for ATXN expression inhibitors; AID 651635; S2 cells (HEK-293 line with an ATXN2-luciferase reporter) viability, CellTiter-Fluor protease fluorescence, 24 h; hit rate 0.49% among 400,000; Potency, µM (series often up to 56.7 µM), usual class: cytotoxic; further: nearly all actives have a fitted effect of over 40% in size
TGFb inhibitor: TGF-b pathway inhibition; HepG2 CAGA-GFP TGF-b/SMAD3 reporter, GFP fluorescence, 18 h; TGF-beta stimulated, 500 pg/mL final; hit rate 1.2% among 410,000; Potency, µM (series often up to 46.1 µM), most hits filed as inhibitors; further: nearly all actives have a fitted effect of over 65% in size
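Using HEPG2 CAGA-GFP reporter cells at 1000 cells/well, we pinned test compounds, stimulated with recombinant TGF-beta (500 pg/mL final) and measured total well GFP after 18 h.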
ATXN2 expr inh: reduces ATXN2 reporter expression in HEK-293 cells; hit rate 0.72% among 360,000; HEK-293 ATXN2-luciferase reporter, luminescence, 24 h; AID 1745845; Potency, µM (series often up to 57 µM), actives largely listed as inhibitors; further: nearly all actives have a fitted effect of over 55% in size
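qHTS (up to 57 uM final) was run with 24 h compound exposure of reporter cells at 37 °C. Each well was multiplexed: SteadyGlo luminescence measured ATXN2-luciferase expression after a fluorogenic Gly-Phe-AFC viability readout (25 uM final).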
VP16 counter: inhibits Gal4-VP16 luciferase reporter, ROR gamma counter-screen; hit rate 3.5% among 310,000; Drosophila S2 Gal4-VP16 UAS-luciferase, luminescence, 20 h; AID 2546; Potency, µM (series often up to 53.6 µM), usual class: inhibitors;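 further: Gal4-VP16 expression switched on by copper sulfate through the metallothionein promoter; nearly all actives have a fitted effect of over 50% in size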
HepG2 tox: counter-screen for TGF-b inhibitors: cytotoxicity in HepG2 cells; HepG2 CAGA-GFP viability, ATP luminescence, 18 h; Potency, µM (highest dose often 46.1 µM), most hits filed as cytotoxic; hit rate 0.76% among 410,000
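HepG2 CAGA-GFP cells (1000/well, DMEM with 1% FBS) received compound, then TGF-beta at 500 pg/mL final, and were incubated 18 hours at 37 degrees C. Viability was read by CellTiter-Glo luminescence. Media-only wells were set as complete cell-killing and DMSO as no toxicity.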
A number is an active result. The call rests on the fitted dose curve; in most records, active means well fitted curve in the direction sought with a large enough effect; inconclusive means small, poorly fitted or top-dose-only effect, or another doubt; inactive means no such curve, though single readings can be large; an effect the other way counts as inactive or inconclusive.

`Cc1ccc(S(=O)(=O)/N=C2\C=C(NS(=O)(=O)c3ccccc3)C(=O)c3ccccc32)c(C)c1` gave S2 tox inactive, TGFb inhibitor inactive, ATXN2 expr inh inactive and HepG2 tox inactive.
Cc1c(/C=N/NC(=O)c2sc3ccccc3c2Cl)cnn1C was read as RORg inh 2µM, S2 tox inactive, TGFb inhibitor inactive, ATXN2 expr inh inactive, VP16 counter 11µM and HepG2 tox inactive.
`S=c1[nH]nc(-c2ccncc2)n1/N=C/C=C/c1ccccc1` gave RORg inh 2.82µM, S2 tox inactive, TGFb inhibitor inactive, ATXN2 expr inh inactive, VP16 counter inactive and HepG2 tox inactive.
For Nc1ccn(CCCN2CCN(C(=O)C3CC3)CC2)c(=O)n1 the results were S2 tox inactive, TGFb inhibitor inactive, ATXN2 expr inh inactive and HepG2 tox inactive.
`O=C(NC(=S)Nc1ccccc1N1CCOCC1)c1ccc(-c2cc(Cl)ccc2Cl)o1` gave RORg inh 0.891µM, S2 tox inactive, TGFb inhibitor inactive, ATXN2 expr inh inactive, VP16 counter 2.51µM and HepG2 tox inactive.
Screening CC(C)(C)OC(=O)NCCCC[C@H](NC(=O)c1[nH]cnc1C(=O)Nc1ccccc1)C(=O)OC(C)(C)C returned RORg inh 13µM, S2 tox inconclusive, TGFb inhibitor inconclusive, ATXN2 expr inh inconclusive, VP16 counter inconclusive and HepG2 tox inactive.
O=C(Nc1ccccc1Oc1cccnc1)C1CCCN(Cc2ccc(F)cc2)C1 (configuration not stated) was read as RORg inh inactive, S2 tox inactive, TGFb inhibitor inactive, ATXN2 expr inh inactive, VP16 counter inactive and HepG2 tox inactive.
CCOC(=O)c1ccc(N2C(=O)c3n[nH]c(-c4ccco4)c3C2c2ccc(C)cc2)cc1 (configuration not stated) was read as S2 tox 28µM, TGFb inhibitor inconclusive, ATXN2 expr inh inconclusive and HepG2 tox 16µM.
For CCc1nnc(NC(=O)CSc2ncc(-c3ccccc3)[nH]2)s1 the results were RORg inh 6.3µM, S2 tox inactive, TGFb inhibitor inactive, ATXN2 expr inh inactive, VP16 counter inconclusive and HepG2 tox inactive.
`O=C(Nc1ccccc1C(F)(F)F)N1CCC2(CC1)Oc1ccccc1C(=O)N2Cc1ccccc1F` gave HepG2 tox inactive.
Screening Nc1ccc[n+](CC(=O)c2ccc(F)cc2)c1 returned TGFb inhibitor inactive and HepG2 tox inactive.
For CCC(c1nnc(SCC(=O)Nc2nnc(-c3ccccc3)o2)n1Cc1ccccc1)N(C)C (configuration not stated) the results were RORg inh 8.91µM, S2 tox inactive, TGFb inhibitor inactive, ATXN2 expr inh inactive, VP16 counter inconclusive and HepG2 tox inactive.
O=C(NNc1cc(N2CCOCC2)nc(N2CCOCC2)n1)C12CC3CC(CC(C3)C1)C2 was read as RORg inh inactive, S2 tox inactive, TGFb inhibitor inactive, ATXN2 expr inh inactive, VP16 counter inactive and HepG2 tox inactive.
Screening Cc1cc(C(F)(F)F)nn1Cc1ccc(C(=O)NCc2ccco2)o1 returned RORg inh 10µM, S2 tox inactive, TGFb inhibitor inactive, ATXN2 expr inh inactive, VP16 counter inconclusive and HepG2 tox inactive.
Screening CN1CCN(c2cc(N3CCc4ccccc4C3)c(F)cc2[N+](=O)[O-])CC1 returned RORg inh inactive, S2 tox inconclusive, TGFb inhibitor inconclusive, ATXN2 expr inh inactive, VP16 counter inactive and HepG2 tox 15.8µM.
For Cc1[nH]n(-c2ccccc2)c(=O)c1/C=N/NC(=O)c1ccccc1F the results were RORg inh 0.5µM, S2 tox inactive, TGFb inhibitor inactive, ATXN2 expr inh inconclusive, VP16 counter 1µM and HepG2 tox inactive.
Screening CCOC(=O)C1=C(C)NC2=C(C(=O)C(C(=O)OCC)C(c3ccco3)C2)C1c1ccccc1C (configuration not stated) returned TGFb inhibitor inactive and HepG2 tox inactive.
